Assay results: PubChem BioAssay AID463075 (University of Pittsburgh Molecular Library Screening Center, 2010)
The whole screen tested about 220,000 compounds, of which about 150 (0.068%) were called active. This is one part of a sample in which actives are shown more often than they occur.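 The calls were made as follows: active = activation, meaning protection from cell death, of at least 50% relative to plate controls; inactive = activation below 50%.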

Assay: inhibitors of TNF-alpha triggered necroptosis, primary screen, cell-based, Jurkat FADD-/-, single concentration (AID 463075);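 also: necroptosis triggered by 40 ng/mL TNF-alpha added together with compound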
Conditions: Jurkat FADD-/- TNF necroptosis rescue, ATP luminescence, 24 h; at 10 µM; stronger effect = higher value; 0 = TNF only, 100 = no-TNF cells

**Q.** For CCc1ccc(C2C(C#N)=C(N)N(N3CCOCC3)C3=C2C(=O)CC(C)(C)C3)s1 (stereo unspecified), which activation (protection from cell death) is on record?
**A.** 0.137% (inactive)

**Q.** With CCC(C)n1c(-c2cc(OC)c(OC)c(OC)c2)nc2nc3ccccc3nc21 (stereo unspecified) as the compound, how does the activation (protection from cell death) read?
**A.** -16.6% (inactive)

**Q.** With Clc1ncn(CCOc2ccccc2)c1Cl as the compound, how does the activation (protection from cell death) read?
**A.** 3.48% (inactive)

**Q.** With COc1cccc(C2c3[nH]c4ccccc4c3CCN2Cc2cccc(C)n2)c1 (stereo unspecified) as the compound, how does the activation (protection from cell death) read?
**A.** 0.616% (inactive)

**Q.** With CCOC(=O)/C=c1\s/c(=C\c2ccc(C#N)cc2)c(=O)n1CC(=O)Nc1cccc(C)c1C as the compound, how does the activation (protection from cell death) read?
**A.** 0.5% (inactive)

**Q.** Which activation (protection from cell death) does the source give for COc1ccc(C(=O)NC2CCN(C(=S)Nc3ccccc3)CC2)cc1 here?
**A.** 0.717% (inactive)

**Q.** Which activation (protection from cell death) does the source give for CC(C)CCN1NC2(CCC(C)CC2)NC1=S (stereo unspecified) here?
**A.** -1.55% (inactive)

**Q.** Which activation (protection from cell death) does the source give for O=C(Nn1cnc2ccccc2c1=O)c1ccc([N+](=O)[O-])cc1Cl here?
**A.** -1.3% (inactive)

**Q.** For C=C(Cl)COC(=O)C1C2C=CC(C2)C1C(=O)O (stereo unspecified), which activation (protection from cell death) is on record?
**A.** -1.48% (inactive)

**Q.** Which activation (protection from cell death) does the source give for Cc1ccc(C(=O)/C=C/Nc2ccc(S(=O)(=O)Nc3onc(C)c3C)cc2)cc1 here?
**A.** 1.49% (inactive)

**Q.** With COc1ccc(-n2c(SC)nc(O)cc2=O)cc1 as the compound, how does the activation (protection from cell death) read?
**A.** 0.231% (inactive)

**Q.** Which activation (protection from cell death) does the source give for Nc1c(-c2cccc(Cl)c2)cnn1-c1cccc([N+](=O)[O-])c1 here?
**A.** -1.25% (inactive)

**Q.** Which activation (protection from cell death) does the source give for CCCOc1ccc(Cc2c(Cl)nc(SC)nc2NC)cc1 here?
**A.** -4.22% (inactive)

**Q.** For Cc1ccc(N2C(=O)SC(N(CC(=O)O)c3ccc(C)cc3)C2=O)cc1 (stereo unspecified), which activation (protection from cell death) is on record?
**A.** 0.355% (inactive)

**Q.** For Cc1ccc(S(=O)(=O)N(C)C)cc1NC(=O)COC(=O)c1c(C)noc1C, which activation (protection from cell death) is on record?
**A.** 0.89% (inactive)

**Q.** With CCCc1cc(=S)n2c([nH]c3ccccc32)c1C#N as the compound, how does the activation (protection from cell death) read?
**A.** -1.86% (inactive)

**Q.** Which activation (protection from cell death) does the source give for COc1ccc(-n2c(C)nn(CC3CC3)c2=O)cc1 here?
**A.** 68.3% (active)

**Q.** For COc1cccc(OCCCN2CCCCCC2)c1, which activation (protection from cell death) is on record?
**A.** 1.03% (inactive)

**Q.** Which activation (protection from cell death) does the source give for C=CCOc1c(CNn2cn[nH]c2=S)cccc1OC here?
**A.** -0.439% (inactive)

**Q.** With O=C(Cc1c(F)cccc1Cl)Nc1ccc(-n2cnnn2)cc1 as the compound, how does the activation (protection from cell death) read?
**A.** 0.184% (inactive)

**Q.** For c1ccc(-c2csc(N3CCc4ccccc4C3)n2)cc1, which activation (protection from cell death) is on record?
**A.** -3.03% (inactive)

**Q.** For C=CCNc1nc(N)c(C(=C(C#N)C#N)c2ccccc2)s1, which activation (protection from cell death) is on record?
**A.** -6.24% (inactive)

**Q.** With Cc1ccc(CC2S/C(=C(/C#N)C(=O)N3CCOCC3)N(c3ccccc3)C2=O)cc1 (stereo unspecified) as the compound, how does the activation (protection from cell death) read?
**A.** -0.961% (inactive)

**Q.** Which activation (protection from cell death) does the source give for Cc1ccc(NC(=O)c2cccs2)cc1S(=O)(=O)N(C)C here?
**A.** 1.75% (inactive)

**Q.** Which activation (protection from cell death) does the source give for CS(=O)(=O)c1ccc2nc(NC(=O)c3ccc(N4CCCC4=O)cc3)sc2c1 here?
**A.** -0.943% (inactive)

**Q.** For COc1ccc(OC)c(-c2c(=O)n(OCc3ccccc3Br)c3ccccc3[n+]2[O-])c1, which activation (protection from cell death) is on record?
**A.** 0.8% (inactive)
